Legend:
Details in all cases: concentration: 1 μM, replicates: in singlicate; n = 1
[1] = system: ACVR1B
[2] = system: ACVR1
[3] = system: ACVR2A
[4] = system: ACVR2B
[5] = system: ACVRL1
[6] = system: T1, ADCK3
T1 construct: gene CABC1

[7] = system: ADCK4
[8] = system: AKT1
[9] = system: AKT2
[10] = system: AKT3
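Note: KINOMEscan kinase panel screen.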

| SMILES | %Inh [1] [%] | %Inh [2] [%] | %Inh [3] [%] | %Inh [4] [%] | %Inh [5] [%] | %Inh [6] [%] | %Inh [7] [%] | %Inh [8] [%] | %Inh [9] [%] | %Inh [10] [%] |
| --- | --- | --- | --- | --- | --- | --- | --- | --- | --- | --- |
| CN(C)c1cc(-c2ccc3c(N)n[nH]c3c2)nc(N)n1 [GSK2219329] | 0 | 0 | 0 | 1 | 0 | 9 | 23 | 0 | 0 | 0 |
| CCS(=O)c1ccc(-c2coc3ccc(-c4nnc(C)o4)cc23)cc1 (centres unmarked) | 0 | 5 | 0 | 0 | 6 | 5 | 0 | 0 | 0 | 0 |
| COc1cc(Nc2ccnc3ccc(C(F)(F)F)cc23)cc(OC)c1OC [GW577382] | 0 | 67 | 0 | 0 | 52 | 86 | 54 | 0 | 20 | 0 |
| COc1cc2ncn(-c3cc(OCCCc4ccccc4)c(C(N)=O)s3)c2cc1OC [GSK205189] | 0 | 0 | 0 | 0 | 0 | 24 | 3 | 0 | 2 | 0 |
| COc1ccc(Nc2nccc(N3CCC(NS(=O)(=O)c4ccc(NC(C)=O)cc4)C3)n2)cc1 (centres unmarked) [GSK1379729] | 3 | 34 | 32 | 22 | 8 | 9 | 38 | 0 | 7 | 0 |
| Cc1ccc(Oc2ccc(Nc3ncnc4cc[nH]c34)cc2C)cn1 | 27 | 2 | 0 | 0 | 0 | 16 | 0 | 17 | 0 | 0 |
| COc1cccc(C2=C(N(C)c3ccccc3)C(=O)NC2=O)c1 [SB-334865] | 0 | 28 | 0 | 3 | 0 | 4 | 21 | 0 | 13 | 0 |
| COc1ccc(-n2cnc3c(N)ncnc32)cc1 [SKF-97236] | 21 | 7 | 35 | 32 | 10 | 0 | 0 | 0 | 1 | 11 |
| COC(=O)c1c(-c2ccccc2)c2cc(Br)ccc2c(=O)n1Cc1ccc(NC(=O)CCC(=O)O)cc1 | 0 | 0 | 0 | 0 | 0 | 0 | 0 | 12 | 11 | 0 |
| Nc1nccc2scc(-c3ccc4c(c3)CCN4C(=O)Cc3ccccc3)c12 [GSK2576924] | 0 | 10 | 42 | 0 | 0 | 13 | 0 | 0 | 11 | 0 |
| COc1cccc(C2=C(Nc3cccc(C(=O)O)c3)C(=O)NC2=O)c1 [SB-390770] | 18 | 15 | 17 | 40 | 4 | 0 | 8 | 2 | 0 | 0 |
| COc1cccc(-n2cnc3c(N)ncnc32)c1 [SKF-97416] | 22 | 0 | 3 | 0 | 11 | 0 | 8 | 1 | 0 | 22 |
| COC(=O)c1c(-c2ccccc2)c2cc(C)ccc2c(=O)n1Cc1ccccc1 | 0 | 0 | 7 | 0 | 0 | 0 | 0 | 0 | 3 | 0 |
| COc1cc(OC)cc(-c2cc3cnc(N)nc3nc2NC(=O)NC(C)(C)C)c1 | 10 | 0 | 0 | 0 | 0 | 0 | 0 | 4 | 11 | 24 |
| CCc1ccc(-c2ccc3c(c2)-c2nn(C)cc2S(=O)(=O)N3C)cc1 | 0 | 0 | 21 | 1 | 0 | 0 | 0 | 0 | 3 | 0 |
| COc1cc(Nc2nccc(N3CCC(NC(=O)C4COc5ccccc5O4)C3)n2)cc(OC)c1OC (centres unmarked) [GSK1379761] | 0 | 20 | 22 | 13 | 0 | 10 | 65 | 0 | 9 | 0 |

| SMILES | %Inh [1] [%] | %Inh [2] [%] | %Inh [3] [%] | %Inh [4] [%] | %Inh [5] [%] | %Inh [6] [%] | %Inh [7] [%] | %Inh [8] [%] | %Inh [9] [%] | %Inh [10] [%] |
| --- | --- | --- | --- | --- | --- | --- | --- | --- | --- | --- |
| Nc1ncnc2c1ncn2-c1cccc(F)c1 [SKF-97560] | 0 | 1 | 0 | 0 | 0 | 21 | 0 | 9 | 12 | 0 |
| Nc1nc(N)c2nc(-c3ccccc3)[nH]c2n1 [SKF-12778] | 18 | 6 | 27 | 26 | 3 | 0 | 22 | 15 | 8 | 15 |
| CCC(=O)c1c(-c2ccccc2)c2cc(Cl)ccc2c(=O)n1Cc1cc(C(=O)NC2CC2)n(C)n1 | 0 | 0 | 0 | 0 | 0 | 0 | 10 | 0 | 7 | 0 |
| COC(=O)c1c(-c2ccccc2)c2cc(Br)ccc2c(=O)n1Cc1ccc(S(C)(=O)=O)cc1 | 0 | 15 | 0 | 0 | 0 | 12 | 8 | 14 | 28 | 0 |
| Nc1nc(-c2ccccc2F)c(-c2ccnc3ccccc23)s1 [GW560459] | 0 | 6 | 0 | 0 | 0 | 0 | 22 | 0 | 0 | 0 |
| COc1cc2nccc(Nc3ccc(OCc4ccc(NC(C)=O)cc4)cc3)c2cc1OC.Cl [GW440135] | 0 | 25 | 0 | 1 | 4 | 15 | 23 | 6 | 0 | 0 |
| COc1cc2ncn(-c3cc(OCc4ccncc4)c(C(N)=O)s3)c2cc1OC [GSK336313] | 0 | 9 | 0 | 0 | 0 | 0 | 20 | 0 | 1 | 0 |
| COc1ccc(-c2coc3ccc(-c4nnc(SCc5cccc(C#N)c5)o4)cc23)cc1 | 6 | 6 | 0 | 0 | 0 | 21 | 0 | 0 | 2 | 0 |
| CCn1c(-c2ccoc2)nc2cnccc21 [SB-733887] | 0 | 15 | 0 | 18 | 0 | 10 | 20 | 0 | 14 | 0 |
| Nc1ncnc2c1ncn2-c1cccc2ccccc12 [SKF-97184] | 0 | 0 | 0 | 0 | 26 | 0 | 52 | 8 | 0 | 0 |
| O=c1cc(N2CCOCC2)nc2n(Cc3ccc(F)c(Cl)c3)ccn12 [GSK2297099] | 0 | 0 | 0 | 0 | 0 | 0 | 11 | 0 | 13 | 0 |
| O=C(Nc1n[nH]c2nc(-c3ccccc3)c(Cl)cc12)C1CC1 [SB-734909] | 7 | 0 | 7 | 8 | 0 | 0 | 0 | 0 | 0 | 0 |
| Cl.c1ccc(Cn2cnc3cc(Nc4ncnc5ccccc45)ccc32)cc1 [GW272142] | 0 | 17 | 0 | 2 | 0 | 13 | 34 | 0 | 3 | 0 |
| CCC(=O)c1c(-c2ccccc2)c2cc(Cl)ccc2c(=O)n1Cc1ccc(C(=O)O)cc1 | 0 | 11 | 0 | 0 | 0 | 0 | 0 | 0 | 0 | 0 |
| CCCC(=O)Nc1n[nH]c2ncc(-c3cccc4ccccc34)cc12 [SB-642057] | 0 | 26 | 0 | 9 | 59 | 5 | 5 | 0 | 39 | 0 |
| COc1ccc(-c2cc3c(C)nc(N)nc3n([C@H]3CC[C@H](OCCO)CC3)c2=O)cn1 | 9 | 4 | 0 | 0 | 0 | 0 | 0 | 6 | 0 | 1 |
